Data as given in PubChem BioAssay AID1159580 (chemical genetic matrix, 2015).
Screen size: about 5,500 compounds; about 2,000 (36%) were called active. Not shown: some 18% with an inconclusive outcome. No stated cut-off is given here; in the data, active means normalized growth mostly below about 0.91 (no sharp cut-off); inconclusive means no clear call, values can overlap the other calls; inactive means mostly above about 0.92. The list shows a part of the results.

Assay: chemical genetic growth profiling, strain panel (AID 1159580);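 further: tested at 20 µM; growth read once vehicle control cultures reached saturation at 30 °C; 1 = growth at the plate median or of vehicle wells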
Conditions: growth OD

Measured: normalized growth

COc1ccc(OC)c(C(O)CNC(=O)CN)c1 (stereo not given)
inactive: S. cerevisiae deletion strains, locus YKL009W, strain mrt4, stronger effect = lower value 0.969 | S. cerevisiae deletion strains, locus YKL068W, stronger effect = lower value 0.985 | S. cerevisiae deletion strains, locus YKL085W, strain MDH1 (second series), stronger effect = lower value 0.984 | S. cerevisiae deletion strains, locus YKL085W, strain MDH1, stronger effect = lower value 0.984 | S. cerevisiae deletion strains, locus YKL160W, strain elf1, stronger effect = lower value 1 | S. cerevisiae deletion strains, locus YKL190W, strain CNB1, stronger effect = lower value 0.984 | S. cerevisiae deletion strains, locus YKR001C, strain vps1, stronger effect = lower value 0.96 | S. cerevisiae deletion strains, locus YKR026C, strain gcn3, stronger effect = lower value 1.01 | S. cerevisiae deletion strains, locus YKR091W, strain srl3, stronger effect = lower value 0.996 | S. cerevisiae deletion strains, locus YLL001W, strain dnm1, stronger effect = lower value 1.01 | S. cerevisiae deletion strains, locus YLL026W, stronger effect = lower value 0.999 | S. cerevisiae deletion strains, locus YLL041C, strain sdh2, stronger effect = lower value 0.995 | S. cerevisiae deletion strains, locus YLR027C, strain aat2, stronger effect = lower value 1 | S. cerevisiae deletion strains, locus YLR039C, strain RIC1, stronger effect = lower value 0.966 | S. cerevisiae deletion strains, locus YLR058C, strain SHM2, stronger effect = lower value 0.976 | S. cerevisiae deletion strains, locus YLR102C, strain apc9, stronger effect = lower value 0.982 | S. cerevisiae deletion strains, locus YLR113W, strain HOG1, stronger effect = lower value 1.05 | S. cerevisiae deletion strains, locus YLR221C, strain rsa3, stronger effect = lower value 1 | S. cerevisiae deletion strains, locus YLR258W, strain gsy2, stronger effect = lower value 1 | S. cerevisiae deletion strains, locus YLR262C, strain YPT6 (second series), stronger effect = lower value 1.01 | S. cerevisiae deletion strains, locus YLR262C, strain YPT6, stronger effect = lower value 0.956 | S. cerevisiae deletion strains, locus YLR268W, strain sec22, stronger effect = lower value 0.996 | S. cerevisiae deletion strains, locus YLR320W, strain mms22, stronger effect = lower value 1.03 | S. cerevisiae deletion strains, locus YLR330W, strain CHS5, stronger effect = lower value 1 | S. cerevisiae deletion strains, locus YLR342W, strain FKS1 (second series), stronger effect = lower value 1.04 | S. cerevisiae deletion strains, locus YLR342W, strain FKS1, stronger effect = lower value 1.01 | S. cerevisiae deletion strains, locus YLR357W, strain rsc2, stronger effect = lower value 1.02 | S. cerevisiae deletion strains, locus YLR370C, strain arc18, stronger effect = lower value 1 | S. cerevisiae deletion strains, locus YLR371W, strain rom2, stronger effect = lower value 0.974 | S. cerevisiae deletion strains, locus YLR384C, strain iki3, stronger effect = lower value 1.02 | S. cerevisiae deletion strains, locus YLR418C, strain cdc73, stronger effect = lower value 0.973 | S. cerevisiae deletion strains, locus YML016C, strain PPZ1, stronger effect = lower value 0.99 | S. cerevisiae deletion strains, locus YML032C, strain rad52, stronger effect = lower value 0.959 | S. cerevisiae deletion strains, locus YML120C, strain ndi1, stronger effect = lower value 0.993 | S. cerevisiae deletion strains, locus YML124C, strain tub3, stronger effect = lower value 0.981 | S. cerevisiae deletion strains, locus YMR058W, strain fet3, stronger effect = lower value 1 | S. cerevisiae deletion strains, locus YMR078C, strain ctf18, stronger effect = lower value 0.976 | S. cerevisiae deletion strains, locus YMR125W, strain sto1, stronger effect = lower value 1 | S. cerevisiae deletion strains, locus YMR129W, stronger effect = lower value 1 | S. cerevisiae deletion strains, locus YMR205C, strain PFK2, stronger effect = lower value 1.02 | S. cerevisiae deletion strains, locus YMR223W, strain ubp8, stronger effect = lower value 0.993 | S. cerevisiae deletion strains, locus YMR231W, strain pep5, stronger effect = lower value 1.02 | S. cerevisiae deletion strains, locus YMR263W, strain SAP30, stronger effect = lower value 0.988 | S. cerevisiae deletion strains, locus YMR307W, strain GAS1, stronger effect = lower value 1.05 | S. cerevisiae deletion strains, locus YNL067W, strain RPL9B, stronger effect = lower value 0.971 | S. cerevisiae deletion strains, locus YNL071W, strain lat1, stronger effect = lower value 0.99 | S. cerevisiae deletion strains, locus YNL128W, strain TEP1, stronger effect = lower value 0.983 | S. cerevisiae deletion strains, locus YNL153C, strain GIM3, stronger effect = lower value 0.961 | S. cerevisiae deletion strains, locus YNL183C, strain NPR1, stronger effect = lower value 1 | S. cerevisiae deletion strains, locus YNL209W, strain ssb2, stronger effect = lower value 0.998 | S. cerevisiae deletion strains, locus YNL233W, strain BNI4, stronger effect = lower value 1.01 | S. cerevisiae deletion strains, locus YNL248C, strain rpa49, stronger effect = lower value 0.998 | S. cerevisiae deletion strains, locus YNL250W, strain rad50, stronger effect = lower value 0.968 | S. cerevisiae deletion strains, locus YNL271C, strain bni1, stronger effect = lower value 0.982 | S. cerevisiae deletion strains, locus YNL298W, strain CLA4, stronger effect = lower value 0.986 | S. cerevisiae deletion strains, locus YNL307C, strain MCK1, stronger effect = lower value 0.96 | S. cerevisiae deletion strains, locus YNL322C, strain KRE1 (second series), stronger effect = lower value 0.997 | S. cerevisiae deletion strains, locus YNL322C, strain KRE1, stronger effect = lower value 0.989 | S. cerevisiae deletion strains, locus YNR049C, strain mso1, stronger effect = lower value 1 | S. cerevisiae deletion strains, locus YNR052C, strain pop2, stronger effect = lower value 0.973 | S. cerevisiae deletion strains, locus YOL006C, strain TOP1, stronger effect = lower value 0.933 | S. cerevisiae deletion strains, locus YOL012C, strain htz1 0.916 | S. cerevisiae deletion strains, locus YOL147C, strain pex11, stronger effect = lower value 0.982 | S. cerevisiae deletion strains, locus YOR001W, strain rrp6, stronger effect = lower value 0.996 | S. cerevisiae deletion strains, locus YOR061W, strain CKA2, stronger effect = lower value 0.967 | S. cerevisiae deletion strains, locus YOR069W, strain VPS5, stronger effect = lower value 0.995 | S. cerevisiae deletion strains, locus YOR070C, strain gyp1, stronger effect = lower value 0.997 | S. cerevisiae deletion strains, locus YOR080W, strain dia2, stronger effect = lower value 1.01 | S. cerevisiae deletion strains, locus YOR083W, strain WHI5, stronger effect = lower value 1.01 | S. cerevisiae deletion strains, locus YOR106W, strain vam3, stronger effect = lower value 1.02 | S. cerevisiae deletion strains, locus YOR136W, strain idh2, stronger effect = lower value 0.977 | S. cerevisiae deletion strains, locus YOR144C, strain elg1, stronger effect = lower value 0.99 | S. cerevisiae deletion strains, locus YOR184W, strain ser1, stronger effect = lower value 0.97 | S. cerevisiae deletion strains, locus YOR231W, strain MKK1, stronger effect = lower value 1.05 | S. cerevisiae deletion strains, locus YOR265W, strain rbl2, stronger effect = lower value 0.998 | S. cerevisiae deletion strains, locus YOR270C, strain vph1, stronger effect = lower value 1.03 | S. cerevisiae deletion strains, locus YOR290C, strain snf2, stronger effect = lower value 0.997 | S. cerevisiae deletion strains, locus YOR316C, strain cot1, stronger effect = lower value 0.96 | S. cerevisiae deletion strains, locus YPL051W, strain arl3, stronger effect = lower value 1 | S. cerevisiae deletion strains, locus YPL055C, strain LGE1, stronger effect = lower value 0.94 | S. cerevisiae deletion strains, locus YPL078C, strain atp4, stronger effect = lower value 1.01 | S. cerevisiae deletion strains, locus YPL106C, strain sse1, stronger effect = lower value 1.01 | S. cerevisiae deletion strains, locus YPL240C, strain hsp82, stronger effect = lower value 0.997 | S. cerevisiae deletion strains, locus YPL256C, strain CLN2, stronger effect = lower value 1.01 | S. cerevisiae deletion strains, locus YPR119W, strain clb2, stronger effect = lower value 0.985 | S. cerevisiae deletion strains, locus YPR141C, strain kar3, stronger effect = lower value 0.966 | S. cerevisiae deletion strains, locus YPR163C, strain tif3, stronger effect = lower value 0.983 | S. cerevisiae deletion strains, locus YPR167C, strain met16, stronger effect = lower value 0.98 | S. cerevisiae deletion strains, strain wtn01, stronger effect = lower value 1.01 | S. cerevisiae strains, strain wild type, stronger effect = lower value 0.977
